Measured values as given in PubChem BioAssay (NCI).
Values joined by “and” are separate entries in the source; they are usually repeats but may differ in a detail not shown here. Equal values may be shown once. This is part of a sample that, as a whole, favours compounds with a hit. Of some 83,000 tested, about 20% had one in any assay.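 The endpoint reported here, percent growth, reads 100 for growth as untreated, 0 for no net growth and -100 for all cells dead.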 A number with no mark means an inactive call. Active and inactive are the calls of the source. Rule for the calls: active = growth percent below 10; inactive = the rest.

How the values were obtained:
Test in all cases: NCI-60 one-dose screen, 48 h (100 = growth as untreated, 0 = no growth, -100 = all killed)
T-47D breast = settings: 10 µM
BT-549 breast = settings: 10 µM
MDA-MB-435 melanoma = settings: 10 µM
SW-620 colon = settings: 10 µM
MCF7 breast = tested on: MCF7 breast
HCT-116 colon = settings: 10 µM
HCC-2998 colon = settings: 10 µM
KM12 colon = settings: 10 µM

Compound | growth (T-47D breast) | growth (BT-549 breast) | growth (MDA-MB-435 melanoma) | growth (SW-620 colon) | growth (MCF7 breast; 10 µM unless noted) | growth (HCT-116 colon) | growth (HCC-2998 colon) | growth (KM12 colon) | growth (MCF7 breast; 10 µM) [%] | growth (MCF7 breast; 100 µM)
CC(=O)Nc1ccc(NC(C)=O)c2c1C(=O)c1ccccc1C2=O | 81.2% | 36.4% | 107% | 91% | 87.3% | 79.3% | 105% | 94.5% |  | 
COc1ccccc1N1CCN(C(=S)Nc2ccccc2)CC1 | 90.9% | 91.7% | 102% | 103% | 99.5% | 103% | 134% |  |  | 
N#Cc1c(N)sc(=S)c2c1CCCC2 | 95.7% | 98.5% | 109% | 112% | 93.3% | 104% |  |  |  | 
CC(=O)c1sc2c(c1OC(=O)c1ccc(Cl)cc1Cl)c(=O)n(-c1ccccc1)c(=S)n2-c1ccccc1 | 61.1% | -24.4% (active) | 4.71% (active) | 14% |  | -0.425% (active) | 24.6% | -0.943% (active) | 51.2 | 6.27% (active) and -47.6% (active)
COc1ccc(/C(C#N)=C2C=C/C(=N/O)c3ccccc3\2)cc1 | 64.8% | 31% | -57% (active) | 20.1% | 13.1% | 5.12% (active) | -11.4% (active) |  |  | 
CC(=O)c1ccc2c(ccc3ccccc32)c1 | 98.9% | 98.1% | 96.3% | 99.7% | 96.3% | 90.3% | 109% |  |  | 
CC(=O)OCC1=CC2OC(=O)C3=COC(OC4OC(CO)C(O)C(O)C4O)C1C32 (centres undefined) | 105% | 110% | 109% | 111% |  | 123% | 300% | 107% | 96.7 | 78% and 90.4%
Oc1ccc(Cc2ccccc2)c2cccnc12 | 25.3% | 11% | 32.2% | 31.4% | 14.1% | 7.1% (active) | 26.2% |  |  | 
Oc1ccc2c(c1)OCC1(O)Cc3cc(O)c(O)cc3C21 (centres undefined) | 168% | 88.9% | 92.3% | 95% | 103% | 84.1% | 64.8% | 96.5% |  | 
Cc1cc(O)ccc1O | 101% | 83.5% | 97.7% | 117% | 94.7% | 96.4% | 121% |  |  | 
COc1ccc2c(NCCCCCCCCNc3c4ccccc4nc4cc(OC)ccc34)c3ccccc3nc2c1 | -74.6% (active) | -95.9% (active) | -100% (active) | -100% (active) | -100% (active) | -100% (active) | -100% (active) |  |  | 
COC(=O)c1ccc(C(C)C)cc1 | 82.3% | 85.6% | 99.8% | 113% | 93.1% | 85.1% | 101% |  |  | 
COC(=O)CCCCC1=CCC2C(=O)C=C(O)C2C1 (centres undefined) | 98.9% | 98.7% | 110% | 106% | 94.9% | 102% | 132% |  |  | 
COCCOCCCl | 98.1% | 107% | 106% | 101% | 100% | 99.7% | 101% | 107% |  | 
O=[N+]([O-])c1ccc(N=Nc2ccccc2)cc1 | 87.4% | 87.2% | 110% | 115% | 109% | 97.1% | 104% |  |  | 
C=CCc1cc(C(C)=O)cc(OC)c1O | 118% | 97.2% | 113% | 95.9% | 106% | 102% | 96.3% | 96.6% |  | 
CCC(C)(O)c1ccc(C)cc1 (centres undefined) | 104% | 105% | 106% | 98.2% | 100% | 108% | 105% |  |  | 
O=P(O)(O)OCC(O)CO (centres undefined) | 100% | 102% | 109% | 107% | 95.6% | 102% | 107% |  |  | 

Compound | growth (T-47D breast) | growth (BT-549 breast) | growth (MDA-MB-435 melanoma) | growth (SW-620 colon) | growth (MCF7 breast; 10 µM unless noted) | growth (HCT-116 colon) | growth (HCC-2998 colon) | growth (KM12 colon) | growth (MCF7 breast; 10 µM) [%] | growth (MCF7 breast; 100 µM)
Cc1ccc(C(=O)c2ccccc2)c(C)c1 | 96.4% | 99.6% | 118% | 98.7% | 101% | 94.8% |  |  |  | 
CN(C)c1ccc(C(c2ccc(O)cc2)c2ccc(N(C)C)cc2)cc1 | 59.8% | 103% | 41.8% | 96.5% | 78.6% | 93.9% | 117% | 89.5% |  | 
O=C1Cc2cc(O)ccc2O1 | 101% | 109% | 105% | 113% | 101% | 101% | 105% |  |  | 
O=C(O)C(O)c1ccccc1 (centres undefined) | 95.1% | 97.1% | 108% | 107% | 99.1% | 96.7% | 103% |  |  | 
C[N+](C)=c1ccc2nc3c(cc(Nc4ccccc4)c4ccccc43)oc-2c1 | 31.8% | 41.7% | 53.5% | 56% | 32.5% | 47.1% | 75.6% |  |  | 
Nc1ccc(C(=O)c2ccc(N)c(Br)c2)cc1Br | 43.5% | 56.4% | -3.36% (active) | 21.2% | 13.2% | 14.8% |  |  |  | 
COc1cccc(O)c1O | 84.1% | 82.3% | 6.89% (active) | 42.6% | 20.2% | 98.6% |  |  |  | 
S=C(Nc1ccccc1)N1CCCCC1 | 89.3% | 112% | 110% | 106% | 93.2% | 92.3% | 101% | 105% |  | 
Cc1cccc(C(=O)N(C(C)C)C(C)C)c1 | 83.9% | 105% | 106% | 96.4% | 98.9% | 94.7% | 109% | 104% |  | 
CCOc1ccccc1/C=N/Nc1nc2ccccc2o1 | 23.4% | 98.3% | 113% | 102% | 7.97% (active) | 102% | 62.2% |  |  | 
Nc1nc(N)c2cc(S(=O)(=O)c3cccc(C(F)(F)F)c3)ccc2n1 | 74.1% | 76.8% | 31.7% | 25.4% | 43.1% | 15.6% | 37.4% |  |  | 
Nc1nc(OCc2ccccc2)c2[nH]cnc2n1 | 101% | 94.4% | 99.3% | 102% | 95.9% | 95.4% | 104% |  |  | 
CCn1c(=O)n(C)c2c(=O)n(C)c(=O)n(C)c21 | 98% | 101% | 98.6% | 107% | 103% | 109% | 87.8% |  |  | 
CCOC(=O)c1cc2cccc(OC)c2oc1=O | 106% | 88.6% | 110% | 111% | 105% | 101% | 108% |  |  | 
O=C1OC(c2ccc(F)cc2)CC1CN1CCOCC1 (centres undefined) | 93.6% | 95.5% | 109% | 102% | 97.6% | 92.5% | 98.8% | 102% |  | 
CC(=O)OC1CC2C(C)(C)OC3CC(=O)OCC32C2CCC3(C)C(=CCC3c3ccoc3)C12C (centres undefined) | 88.3% | 126% | 97.8% | 112% | 87.8% | 106% | 80.7% | 98.9% |  | 
CCNc1nc2c(cnn2C)c(=O)[nH]1 | 92.5% | 102% | 106% | 97.9% | 100% | 99.2% | 105% |  |  | 
